This is an account of results in PubChem BioAssay (Tox21).

Assay [1] in a line: Caspase-3/7 induction in CHO-K1 cells by small molecules, qHTS cell viability counter screen (AID 1346979). Also: nearly all actives have a fitted effect of over 35% in size. Also: potency is read from the fitted curve at half-maximal effect. In short, it runs like this: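 In the same wells as the caspase read, viability of compound-treated wild-type CHO-K1 cells was assessed using CellTiter-Fluor, added after 16hr at 37C and measured by fluorescence following 1hr further incubation.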
For assay [2], the target named is Nuclear receptor subfamily 1 group I member 2 (Rattus norvegicus) (UniProt Q9R1A7). Kind of assay: Rat pregnane X receptor (rPXR) activation by small molecules, qHTS assay (AID 1346983). Also: nearly all actives have a fitted effect of over 20% in size. To be noted: rPXR luciferase reporter cells, One-Glo luminescence, 24 h; stronger effect = higher value. The procedure, abridged:
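Cell-based rPXR luciferase reporter assay, 2,000 cells per well, rested 5hr at 37 C before compound addition in DMSO, then 24 hr at 37 C. One-Glo reagent was added and luminescence read after 30 min at room temperature.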

Assay [3] can be described thus: Caspase-3/7 induction in CHO-K1 cells by small molecules, qHTS assay (AID 1346980). Also: nearly all actives have a fitted effect of over 15% in size. The procedure, abridged:
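Wild-type cells were seeded at 1,500 per well and settled 5 hr at 37 C, 5% CO2, then exposed to DMSO-dissolved compounds for 17 hr. Caspase-Glo 3/7 reagent was added, and luminescence was read after 30min at room temperature.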
On the technique in general: In qHTS, concentration-response curves come from the screen itself.

The target of assay [4] is Nuclear receptor subfamily 1 group I member 2 (Homo sapiens) (UniProt O75469). Kind of assay: Human pregnane X receptor (PXR) small molecule agonists, qHTS assay (AID 1346982). Also: nearly all actives have a fitted effect of over 35% in size. Also: potency is read from the fitted curve at half-maximal effect. The procedure, abridged: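 Agonist mode qHTS: PXR-Luc HepG2 cells plated 5 hr before DMSO-dissolved compounds were pinned in, cultured 24 hr at 37 C, 5% CO2; ONE-Glo luminescence readout.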
The target in assay [5] is Cytochrome P450 2D6 (Homo sapiens) (UniProt P10635). The assay can be described thus: Cytochrome P450 Family 2 Subfamily D Member 6 (CYP2D6) small molecule antagonists: luciferase reporter qHTS assay (AID 1671196). Also: nearly all actives have a fitted effect of over 50% in size. Also: potency is read from the fitted curve at half-maximal effect. The procedure, abridged: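 P450-Glo format: CYP2D6 converts a proluciferin substrate to luciferin in an NADPH-driven reaction lasting 1 h at room temperature. Light output, proportional to CYP2D6 activity, reflects interference by test chemicals.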

The nature of assay [6]: Caspase-3/7 induction in HepG2 cells by small molecules, qHTS cell viability counter screen (AID 1346981). Also: nearly all actives have a fitted effect of over 30% in size. Also: potency is read from the fitted curve at half-maximal effect. In short, it runs like this:
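Steps: seed 2,000 HepG2 cells per well; incubate 5 hr at 37 C; pin-add compounds in DMSO; incubate 16 hr; add CellTiter-Fluor; after 1 hr at 37 C and 5% CO2, read fluorescence.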

For assay [7], the target named is Cytochrome P450 2C19 (Homo sapiens) (UniProt P33261). The assay can be described thus: Cytochrome P450 Family 2 Subfamily C Member 19 (CYP2C19) small molecule antagonists: luciferase reporter qHTS assay (AID 1671197). Also: nearly all actives have a fitted effect of over 65% in size. Also: potency is read from the fitted curve at half-maximal effect. In short, it runs like this:
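Quantitative high-throughput screen of the Tox21 library using CYP2C19 with proluciferin substrate. Reaction: NADPH regeneration, 37C, 1 h, after 10 min compound preincubation at room temperature. Readout: luminescence.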

In assay [8] the target is Nuclear receptor subfamily 1 group I member 2 (Homo sapiens) (UniProt O75469). Kind of assay: Human pregnane X receptor (PXR) activation by small molecules, qHTS assay (AID 1346985). Also: nearly all actives have a fitted effect of over 40% in size. Also: potency is read from the fitted curve at half-maximal effect. The procedure, abridged: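 DPX-2 cells (HepG2 co-transfected with a PXR response element and a CYP3A4-promoter luciferase construct) were seeded at 2,000 per well, rested 5 hr at 37C, then exposed to DMSO-dissolved compounds for 24 hr. Activation was read as luciferase luminescence.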

For assay [9] the target is unchanged. The assay can be described thus: CYP3A4 induction through human pregnane X receptor (PXR) by small molecules, qHTS assay (AID 1346984). Also: nearly all actives have a fitted effect of over 40% in size. Also: potency is read from the fitted curve at half-maximal effect. The procedure, abridged: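 Steps: seed DPX-2 cells, 5 hr at 37C; pin-transfer compounds; 24 hr at 37C; add Luciferin-IPA (3uM final), 3 hr at 37C; add One-Glo, 30 min RT; read luminescence.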

The structures appear in SMILES notation. Values joined by “and” are separate entries in the source; they are usually repeats but may differ in a detail not shown here. Equal entries are not always repeated. Results filed as inconclusive are left out. Where a structure was tested more than once in an assay, its records may differ in their call. Active and inactive are the calls of the source. Calls follow the shape of the dose curve; as a rule, active = well fitted curve in the direction sought with a large enough effect in the repeat runs; inconclusive = weak or mixed curves; inactive = no such curve, though single readings can be large; an effect the other way counts as inactive or inconclusive.
% is scaled to controls: 0 for no effect and ±100 for the full control effect.

Sequence of Nuclear receptor subfamily 1 group I member 2 (Homo sapiens) (O75469 whole entry, looked up): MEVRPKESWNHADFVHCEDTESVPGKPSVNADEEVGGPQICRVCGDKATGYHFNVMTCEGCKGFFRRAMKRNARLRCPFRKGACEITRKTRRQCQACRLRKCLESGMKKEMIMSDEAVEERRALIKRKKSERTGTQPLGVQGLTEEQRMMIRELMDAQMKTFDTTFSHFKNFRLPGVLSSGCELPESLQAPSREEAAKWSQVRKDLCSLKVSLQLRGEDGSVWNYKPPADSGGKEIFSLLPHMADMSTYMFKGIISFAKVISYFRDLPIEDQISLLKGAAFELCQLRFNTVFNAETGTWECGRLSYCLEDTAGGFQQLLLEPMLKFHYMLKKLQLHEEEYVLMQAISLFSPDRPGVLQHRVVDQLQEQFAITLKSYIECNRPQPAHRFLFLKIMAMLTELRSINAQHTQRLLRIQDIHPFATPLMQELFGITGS
Sequence of Nuclear receptor subfamily 1 group I member 2 (Rattus norvegicus) (Q9R1A7 whole entry, looked up): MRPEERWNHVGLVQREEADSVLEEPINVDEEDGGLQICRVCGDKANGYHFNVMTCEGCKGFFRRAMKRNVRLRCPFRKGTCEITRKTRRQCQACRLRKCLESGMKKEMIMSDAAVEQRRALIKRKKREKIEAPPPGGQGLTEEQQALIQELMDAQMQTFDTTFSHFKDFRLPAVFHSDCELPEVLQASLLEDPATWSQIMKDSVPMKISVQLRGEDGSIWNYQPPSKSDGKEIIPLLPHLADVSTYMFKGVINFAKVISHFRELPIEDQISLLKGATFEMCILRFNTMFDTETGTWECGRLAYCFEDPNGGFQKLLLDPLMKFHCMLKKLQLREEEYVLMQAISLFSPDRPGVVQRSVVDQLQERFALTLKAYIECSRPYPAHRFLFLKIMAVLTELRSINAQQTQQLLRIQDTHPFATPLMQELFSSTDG
Sequence of Cytochrome P450 2C19 (Homo sapiens) (P33261 whole entry, looked up): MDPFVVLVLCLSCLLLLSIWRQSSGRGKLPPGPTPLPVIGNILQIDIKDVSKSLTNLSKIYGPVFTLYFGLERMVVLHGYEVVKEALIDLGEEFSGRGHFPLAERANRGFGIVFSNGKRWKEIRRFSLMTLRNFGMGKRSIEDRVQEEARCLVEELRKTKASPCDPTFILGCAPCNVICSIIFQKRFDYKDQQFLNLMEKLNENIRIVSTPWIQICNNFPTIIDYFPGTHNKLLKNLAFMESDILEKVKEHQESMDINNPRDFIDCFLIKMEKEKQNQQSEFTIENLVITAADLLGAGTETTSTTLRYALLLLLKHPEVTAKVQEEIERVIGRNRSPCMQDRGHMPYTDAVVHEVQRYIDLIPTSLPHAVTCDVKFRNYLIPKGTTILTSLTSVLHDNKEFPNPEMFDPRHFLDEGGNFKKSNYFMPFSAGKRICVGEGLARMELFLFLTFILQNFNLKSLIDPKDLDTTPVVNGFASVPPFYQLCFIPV
Sequence of Cytochrome P450 2D6 (Homo sapiens) (P10635 whole entry, looked up): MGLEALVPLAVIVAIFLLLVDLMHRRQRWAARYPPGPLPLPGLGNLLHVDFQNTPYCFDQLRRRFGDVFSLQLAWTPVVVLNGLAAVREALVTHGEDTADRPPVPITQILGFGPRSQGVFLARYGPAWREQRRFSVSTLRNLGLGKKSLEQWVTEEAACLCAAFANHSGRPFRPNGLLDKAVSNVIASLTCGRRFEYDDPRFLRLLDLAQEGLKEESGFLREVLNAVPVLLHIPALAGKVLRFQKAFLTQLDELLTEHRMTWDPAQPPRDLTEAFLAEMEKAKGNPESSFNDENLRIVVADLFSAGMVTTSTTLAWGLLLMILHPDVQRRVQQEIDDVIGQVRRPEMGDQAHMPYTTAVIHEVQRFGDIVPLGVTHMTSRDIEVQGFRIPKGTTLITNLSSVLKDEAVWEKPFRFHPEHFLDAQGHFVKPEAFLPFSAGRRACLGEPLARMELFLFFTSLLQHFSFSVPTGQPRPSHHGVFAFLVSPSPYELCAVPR

Turning to `CN1CCC[C@@H]1CCO[C@](C)(c1ccccc1)c1ccc(Cl)cc1`, the Potency in assay [1] was 26.6 µM (active). The max activation in assay [2] was 6.7% (inactive).
Turning to `O=c1[nH]c2ccccc2n1CCCN1CCN(C(c2ccccc2)c2ccccc2)CC1`, the Potency entry in assay [3] was “inactive”. The Potency was 4.22 µM (active) in [4] and 0.692 µM (active) in [5].
In the case of `O=C(/C=C/c1ccc(O)c(O)c1)O[C@@H](C(=O)O)[C@@H](OC(=O)/C=C/c1ccc(O)c(O)c1)C(=O)O`, the Potency result in [3], in assay [6], in [4] and in [7] was “inactive” in each case.
As for `O=C(O)c1cc(O)c2ccccc2c1O`, the Potency in assay [1] is 6.11 µM (active); in assay [4] it was 1.93 µM (active); in [5], 35.6 µM (active); in assay [7], 7.1 µM (active). Further, the Potency entry in [3] is “inactive”.
Take `Oc1cc(Cl)cc(Cl)c1Cl`: the Potency result in assay [7] is “inactive”.
As to `[Cu+]`, the Potency result in [1], in [6] and in assay [4] was “inactive” throughout. The Potency in assay [7] was 2.24 µM (active).
In the case of `C=CC(=O)Nc1cc2c(Nc3ccc(F)c(Cl)c3)ncnc2cc1OCCCN1CCOCC1`, the Potency in assay [1] is 5.96 µM (active); in [6] it was 5.96 µM (active); in assay [4] it was 10.6 µM (active). Further, the Potency entry in assay [3] and in assay [7] was “inactive” in each case.
For the molecule `CCN1C(=O)c2ccccc2C1Nc1ccc(OCCN2CCCCC2)cc1` (stereo not given), the Potency result in assay [1] was “inactive”. Besides, the Potency in assay [4] was 1.68 µM (active).
Turning to `OCC(F)(F)F`, the Potency entry in assay [1], in [6], in assay [4] and in assay [5] was “inactive” in each case.
On to `CCOC(=O)c1ccc(C2CCC(NC[C@H](O)COc3ccc(O)c(NS(C)(=O)=O)c3)CC2)cc1` (stereo not given in full), for which, in assay [4], the Potency result was “inactive”. Moreover, the Potency in assay [5] was 58.4 µM (active); in assay [7] it was 32.8 µM (active).
Turning to `CN1CCCCC1CCN1c2ccccc2Sc2ccc(S(C)=O)cc21` (stereo not given), the Potency was 4.73 µM (active) in assay [4], 15.8 µM (active) in [8] and 0.0871 µM (active) in assay [5]. In addition, the max activation in assay [2] was -2.96% (inactive) and -0.765% (inactive).
As for `Cc1ccc(N/N=c2\c(=O)cc/c(=N\Nc3ccc(S(=O)(=O)O)cc3)c2=O)c(C)c1`, the Potency in assay [1] is 27.3 µM (active); in assay [6], 54.5 µM (active); in assay [7] it was 79.6 µM (active). For the same molecule, the Potency entry in assay [3] is “inactive”.
Consider `CC(=O)OCC=C(C)C`, for which the Potency entry in [1], in [3], in assay [6], in assay [4], in assay [5] and in [7] was “inactive” throughout.
In the case of `C#CC1(O)CC[C@H]2[C@@H]3CCC4=CCCC[C@@H]4[C@H]3CC[C@@]21C` (stereo not given in full), the Potency in assay [1] is 61.1 µM (active) and 26.6 µM (active); in [7] it was 7.96 µM (active) and 11 µM (active). Moreover, the Potency result in assay [3] and in assay [5] was “inactive” throughout. Also, the max activation in assay [2] was -0.183% (inactive).
Consider `Fc1ccc(C(c2ccc(F)cc2)N2CCNCC2)cc1`, for which the Potency result in assay [1], in assay [3], in assay [6], in [4] and in assay [7] was “inactive” throughout. Also, the Potency in [5] was 2.19 µM (active).
As to `ClCCl`, the Potency entry in [1], in [3] and in assay [4] was “inactive” in each case.
As to `CC1(C)[C@@H](O)CC[C@]2(C)[C@H]3C(=O)C=C4[C@@H]5C[C@@](C)(C(=O)O)CC[C@]5(C)CC[C@@]4(C)[C@]3(C)CC[C@@H]12`, the Potency result in assay [3], in [4], in assay [9], in [8], in [5] and in [7] was “inactive” throughout. In addition, the max activation in assay [2] was 1.62% (inactive).
In the case of `CCCCN(CCCC)CC(O)c1cc(Cl)cc2c1-c1ccc(Cl)cc1/C2=C/c1ccc(Cl)cc1` (stereo not given), the Potency in assay [1] is 26.6 µM (active); in assay [9], 10 µM (active); in assay [8] it was 11.2 µM (active); in assay [5], 0.49 µM (active); in assay [7], 17.4 µM (active).
In the case of `CCCCC/C=C\C/C=C\CCCCCCCC(=O)O`, the Potency in assay [1] was 60.1 µM (active); in assay [4] it was 60.1 µM (active); in assay [5], 31.2 µM (active); in [7], 22.1 µM (active) and inactive. The Potency result in [3] and in [8] was “inactive” in each case. Moreover, the max activation in assay [2] was -4.54% (inactive).
As to `CN(C)[C@@H](CCOc1cccc2ccccc12)c1ccccc1`, the Potency entry in [3] was “inactive”. Further, the Potency in assay [5] is 0.871 µM (active); in assay [7], 0.977 µM (active).
Turning to `CCCC(=O)OCCc1ccccc1`, the Potency result in [1], in [3], in assay [4], in [5] and in [7] was “inactive” in each case.
As for `CN1CCN(Cc2cc(-c3ccc4[nH]c(=O)oc4c3)co2)[C@@H](c2ccc(F)cc2)C1`, the Potency in [1] was 58.8 µM (active); in assay [4], 10.5 µM (active); in assay [5], 34.3 µM (active). In addition, in [3], the Potency result was “inactive”.
With `O=C(c1ccc(O)c(O)c1)c1ccc(O)cc1O`, the Potency was 54.4 µM (active) in [1], 54.4 µM (active) in [4], 3.55 µM (active) in assay [5] and 17.8 µM (active) in assay [7]. Further, the Potency entry in [3] was “inactive”.
Turning to `CCCC[P+](C)(CCCC)CCCC`, the Potency result in assay [1], in [3] and in assay [7] was “inactive” in each case. The Potency in assay [4] is 61.9 µM (active); in assay [5] it was 0.203 µM (active).
As for `CC(CO)Oc1ccccc1` (stereo not given), the Potency entry in [1], in [3], in assay [6] and in assay [4] was “inactive” in each case. Moreover, the Potency was 41.2 µM (active) in assay [5] and 36.7 µM (active) in assay [7].
As for `OCCN1CCN(CCCN2c3ccccc3Sc3ccc(C(F)(F)F)cc32)CC1`, in assay [1], the Potency is 29.8 µM (active). For the same molecule, in [4], the Potency result is “inactive”.
`CC(=O)CC(=O)Nc1ccc(S(=O)(=O)O)cc1`: the Potency result in [1], in assay [3], in assay [6], in assay [5] and in [7] was “inactive” in each case.
With `CC/C=C\CCCCCO`, the Potency result in assay [1], in [3], in assay [6], in assay [4] and in [7] was “inactive” in each case.
Turning to `CCCCCCCCCCCCOCCOCCOCCOCCOCCOCCOCCOCCOCCO`, the Potency is 11.9 µM (active) in assay [1] and 7.5 µM (active) in [4]. Moreover, the max activation in assay [2] is -18.4% (inactive). In addition, the Potency result in assay [8] and in [5] was “inactive” in each case.
Turning to `O=C(Oc1ccccc1)Oc1ccccc1`, the Potency result in [1], in [3] and in assay [6] was “inactive” each time. In assay [7], the Potency was 79.3 µM (active).
In the case of `COC(=O)Nc1nc2ccc(C(=O)c3ccccc3)cc2[nH]1`, the Potency in assay [1] is 8.41 µM (active); in assay [4], 4.22 µM (active); in assay [8] it was 5.01 µM (active). Moreover, the Potency entry in assay [6], in [5] and in assay [7] was “inactive” in each case.
